From PubChem BioAssay AID1159580 (chemical genetic matrix, 2015)
Out of some 5,500 compounds screened, about 2,000 (36%) were called active. Inconclusive results (about 18%) are left out. Rule as the data show it: active = normalized growth mostly below about 0.91 (no sharp cut-off); inconclusive = no clear call, values can overlap the other calls; inactive = mostly above about 0.92. The list shows a part of the results.

Assay: chemical genetic growth profiling, strain panel (AID 1159580);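 also: tested at 20 µM; growth read once vehicle control cultures reached saturation at 30 °C; 1 = growth at the plate median or of vehicle wells; lower values mean less growth of the strain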
Conditions: growth OD

Measured: normalized growth

O=c1[nH]c(=O)n(C2C[C@@H](O)[C@@H](CO)O2)cc1F (stereo partly drawn)
inactive: S. cerevisiae deletion strains, locus YJR066W, strain TOR1, active compounds read low 0.932 | S. cerevisiae deletion strains, locus YKL009W, strain mrt4, active compounds read low 1.04 | S. cerevisiae deletion strains, locus YKL068W, active compounds read low 1 | S. cerevisiae deletion strains, locus YKL085W, strain MDH1 (second series), active compounds read low 0.996 | S. cerevisiae deletion strains, locus YKL085W, strain MDH1, active compounds read low 0.996 | S. cerevisiae deletion strains, locus YKL160W, strain elf1, active compounds read low 1 | S. cerevisiae deletion strains, locus YKR001C, strain vps1, active compounds read low 1.01 | S. cerevisiae deletion strains, locus YKR026C, strain gcn3, active compounds read low 0.978 | S. cerevisiae deletion strains, locus YKR091W, strain srl3, active compounds read low 0.995 | S. cerevisiae deletion strains, locus YLL001W, strain dnm1, active compounds read low 0.992 | S. cerevisiae deletion strains, locus YLL026W, active compounds read low 0.985 | S. cerevisiae deletion strains, locus YLL041C, strain sdh2, active compounds read low 0.984 | S. cerevisiae deletion strains, locus YLR027C, strain aat2, active compounds read low 0.994 | S. cerevisiae deletion strains, locus YLR039C, strain RIC1, active compounds read low 1.04 | S. cerevisiae deletion strains, locus YLR058C, strain SHM2, active compounds read low 1.02 | S. cerevisiae deletion strains, locus YLR102C, strain apc9, active compounds read low 1.01 | S. cerevisiae deletion strains, locus YLR113W, strain HOG1, active compounds read low 0.986 | S. cerevisiae deletion strains, locus YLR221C, strain rsa3, active compounds read low 1.01 | S. cerevisiae deletion strains, locus YLR258W, strain gsy2, active compounds read low 1.01 | S. cerevisiae deletion strains, locus YLR262C, strain YPT6 (second series), active compounds read low 1.02 | S. cerevisiae deletion strains, locus YLR262C, strain YPT6, active compounds read low 1.04 | S. cerevisiae deletion strains, locus YLR268W, strain sec22, active compounds read low 1.03 | S. cerevisiae deletion strains, locus YLR320W, strain mms22, active compounds read low 1.01 | S. cerevisiae deletion strains, locus YLR330W, strain CHS5, active compounds read low 1.01 | S. cerevisiae deletion strains, locus YLR342W, strain FKS1 (second series), active compounds read low 1.02 | S. cerevisiae deletion strains, locus YLR342W, strain FKS1, active compounds read low 1.01 | S. cerevisiae deletion strains, locus YLR357W, strain rsc2, active compounds read low 0.974 | S. cerevisiae deletion strains, locus YLR370C, strain arc18, active compounds read low 1 | S. cerevisiae deletion strains, locus YLR371W, strain rom2, active compounds read low 1.02 | S. cerevisiae deletion strains, locus YLR384C, strain iki3, active compounds read low 0.982 | S. cerevisiae deletion strains, locus YLR418C, strain cdc73, active compounds read low 1.02 | S. cerevisiae deletion strains, locus YML016C, strain PPZ1, active compounds read low 1.01 | S. cerevisiae deletion strains, locus YML032C, strain rad52, active compounds read low 1 | S. cerevisiae deletion strains, locus YML120C, strain ndi1, active compounds read low 0.984 | S. cerevisiae deletion strains, locus YML124C, strain tub3, active compounds read low 1.01 | S. cerevisiae deletion strains, locus YMR058W, strain fet3, active compounds read low 0.986 | S. cerevisiae deletion strains, locus YMR078C, strain ctf18, active compounds read low 1.01 | S. cerevisiae deletion strains, locus YMR125W, strain sto1, active compounds read low 0.985 | S. cerevisiae deletion strains, locus YMR129W, active compounds read low 0.999 | S. cerevisiae deletion strains, locus YMR205C, strain PFK2, active compounds read low 1.01 | S. cerevisiae deletion strains, locus YMR223W, strain ubp8, active compounds read low 1 | S. cerevisiae deletion strains, locus YMR231W, strain pep5, active compounds read low 1.01 | S. cerevisiae deletion strains, locus YMR263W, strain SAP30, active compounds read low 1.05 | S. cerevisiae deletion strains, locus YMR307W, strain GAS1, active compounds read low 1.05 | S. cerevisiae deletion strains, locus YNL067W, strain RPL9B, active compounds read low 1.06 | S. cerevisiae deletion strains, locus YNL071W, strain lat1, active compounds read low 0.993 | S. cerevisiae deletion strains, locus YNL153C, strain GIM3, active compounds read low 1.04 | S. cerevisiae deletion strains, locus YNL183C, strain NPR1, active compounds read low 0.93 | S. cerevisiae deletion strains, locus YNL209W, strain ssb2, active compounds read low 0.987 | S. cerevisiae deletion strains, locus YNL233W, strain BNI4, active compounds read low 1.05 | S. cerevisiae deletion strains, locus YNL248C, strain rpa49, active compounds read low 0.973 | S. cerevisiae deletion strains, locus YNL250W, strain rad50, active compounds read low 1 | S. cerevisiae deletion strains, locus YNL271C, strain bni1, active compounds read low 1.01 | S. cerevisiae deletion strains, locus YNL298W, strain CLA4, active compounds read low 0.996 | S. cerevisiae deletion strains, locus YNL307C, strain MCK1, active compounds read low 1.02 | S. cerevisiae deletion strains, locus YNL322C, strain KRE1 (second series), active compounds read low 0.999 | S. cerevisiae deletion strains, locus YNL322C, strain KRE1, active compounds read low 1 | S. cerevisiae deletion strains, locus YNR049C, strain mso1, active compounds read low 0.982 | S. cerevisiae deletion strains, locus YNR052C, strain pop2, active compounds read low 1.01 | S. cerevisiae deletion strains, locus YOL012C, strain htz1 1.63 | S. cerevisiae deletion strains, locus YOL147C, strain pex11, active compounds read low 1.02 | S. cerevisiae deletion strains, locus YOR001W, strain rrp6, active compounds read low 0.987 | S. cerevisiae deletion strains, locus YOR061W, strain CKA2, active compounds read low 1.01 | S. cerevisiae deletion strains, locus YOR069W, strain VPS5, active compounds read low 1.01 | S. cerevisiae deletion strains, locus YOR070C, strain gyp1, active compounds read low 1.01 | S. cerevisiae deletion strains, locus YOR080W, strain dia2, active compounds read low 1 | S. cerevisiae deletion strains, locus YOR083W, strain WHI5, active compounds read low 1.01 | S. cerevisiae deletion strains, locus YOR106W, strain vam3, active compounds read low 0.996 | S. cerevisiae deletion strains, locus YOR136W, strain idh2, active compounds read low 1.02 | S. cerevisiae deletion strains, locus YOR144C, strain elg1, active compounds read low 1.01 | S. cerevisiae deletion strains, locus YOR184W, strain ser1, active compounds read low 1.02 | S. cerevisiae deletion strains, locus YOR231W, strain MKK1, active compounds read low 0.98 | S. cerevisiae deletion strains, locus YOR265W, strain rbl2, active compounds read low 1.01 | S. cerevisiae deletion strains, locus YOR270C, strain vph1, active compounds read low 0.994 | S. cerevisiae deletion strains, locus YOR290C, strain snf2, active compounds read low 0.989 | S. cerevisiae deletion strains, locus YOR316C, strain cot1, active compounds read low 1.02 | S. cerevisiae deletion strains, locus YPL051W, strain arl3, active compounds read low 1.02 | S. cerevisiae deletion strains, locus YPL078C, strain atp4, active compounds read low 0.976 | S. cerevisiae deletion strains, locus YPL106C, strain sse1, active compounds read low 1.01 | S. cerevisiae deletion strains, locus YPL240C, strain hsp82, active compounds read low 0.987 | S. cerevisiae deletion strains, locus YPL241C, strain CIN2, active compounds read low 1 | S. cerevisiae deletion strains, locus YPL256C, strain CLN2, active compounds read low 0.957 | S. cerevisiae deletion strains, locus YPR119W, strain clb2, active compounds read low 1.01 | S. cerevisiae deletion strains, locus YPR141C, strain kar3, active compounds read low 1.01 | S. cerevisiae deletion strains, locus YPR163C, strain tif3, active compounds read low 1.01 | S. cerevisiae deletion strains, locus YPR167C, strain met16, active compounds read low 1.02 | S. cerevisiae deletion strains, strain wtn01, active compounds read low 0.996 | S. cerevisiae strains, strain wild type, active compounds read low 1.01
